Assay results published in PubChem BioAssay (EPA / NIEHS).
The source made the active and inactive calls. How the source made its calls: active means hit-call score of the fitted dose curve at least 0.9, where 1 is the maximum; inactive means score below 0.9.

Legend:
[1] = read-out: Tissue Factor, F3 (gene 2152); experiment: BSK_CASM3C_TissueFactor: BioMAP Diversity Plus: CASM3C Assay for Tissue Factor Biomarker Activity (AID 2283052); conditions: primary human coronary artery smooth muscle cells; actives raise or lower the signal;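 further: cell surface tissue factor protein level read by ELISA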
[2] = read-out: Interferon-gamma inducible Protein 10 (IP10), CXCL10 (gene 3627); experiment: BSK_hDFCGF_IP10: BioMAP Diversity Plus: hDFCGF Assay for Interferon-gamma inducible Protein 10 (IP10) Biomarker Activity (AID 2283053); conditions: primary human foreskin fibroblasts; actives raise or lower the signal
In short: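 Primary foreskin fibroblasts, human; 24 h compound exposure; IP-10 by ELISA; bidirectional fit vs DMSO.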

[3] = read-out: Urokinase-type plasminogen activator receptor (uPAR), PLAUR (gene 5329); experiment: BSK_CASM3C_uPAR: BioMAP Diversity Plus: CASM3C Assay for Urokinase-type plasminogen activator receptor (uPAR) Biomarker Activity (AID 2283054); conditions: primary human coronary artery smooth muscle cells; actives raise or lower the signal;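 further: cell-surface uPAR protein level quantified by ELISA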
[4] = read-out: Vascular cell adhesion molecule 1 (VCAM1), VCAM1 (gene 7412); experiment: BSK_CASM3C_VCAM1: BioMAP Diversity Plus: CASM3C Assay for Vascular cell adhesion molecule 1 (VCAM1) Biomarker Activity (AID 2283055); conditions: primary human coronary artery smooth muscle cells; actives raise or lower the signal;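 further: VCAM-1 protein level quantified by ELISA on the cells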
[5] = read-out: Collagen III, COL3A1 (gene 1281); experiment: BSK_hDFCGF_CollagenIII: BioMAP Diversity Plus: hDFCGF Assay for Collagen III Biomarker Activity (AID 2283056); conditions: primary human foreskin fibroblasts; actives raise or lower the signal
In short: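 Human foreskin fibroblast primary cultures sampled 24 h after dosing; Collagen III quantified by ELISA. Signal fitted bidirectionally against DMSO baseline.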

[6] = read-out: Epidermal growth factor receptor (EGFR), EGFR (gene 1956); experiment: BSK_hDFCGF_EGFR: BioMAP Diversity Plus: hDFCGF Assay for Epidermal growth factor receptor (EGFR) Biomarker Activity (AID 2283057); conditions: primary human foreskin fibroblasts; actives raise or lower the signal
In short: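 hDFCGF system, primary human foreskin fibroblasts; compound 24 h; EGFR measured by ELISA; DMSO = negative control/baseline; bidirectional fitting.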

[7] = read-out: Interleukin-8 (IL8), CXCL8 (gene 3576); experiment: BSK_hDFCGF_IL8: BioMAP Diversity Plus: hDFCGF Assay for Interleukin-8 (IL8) Biomarker Activity (AID 2283058); conditions: primary human foreskin fibroblasts; actives raise or lower the signal
In short: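 Primary human foreskin fibroblasts (hDFCGF system) dosed with chemical; IL-8 measured by ELISA 24 hours later. Bidirectional curve fitting relative to DMSO baseline; cytotoxicity tracked in parallel cultures by SRB total protein staining.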

[8] = BSK_hDFCGF_Proliferation: Cell Proliferation Assessment in the BioMAP Diversity Plus: hDFCGF Assay (AID 2283059); conditions: primary human foreskin fibroblasts;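 further: curves fitted for both rise and fall of signal versus DMSO baseline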
In short: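 Sub-confluent human foreskin fibroblast cultures receive test chemical […]. Relative cell number is quantified by sulforhodamine B staining (0.1%, after 10% TCA fixation) at 560 nm, with bidirectional fitting referenced to DMSO.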

[9] = read-out: Macrophage colony-stimulating factor (MCSF), CSF1 (gene 1435); experiment: BSK_hDFCGF_MCSF: BioMAP Diversity Plus: hDFCGF Assay for Macrophage colony-stimulating factor (MCSF) Biomarker Activity (AID 2283060); conditions: primary human foreskin fibroblasts; actives raise or lower the signal
In short: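 Human foreskin fibroblast primary cultures; M-CSF measured by ELISA 24 hours after chemical dosing. Bidirectional fitting relative to DMSO, with overt cytotoxicity tracked by parallel SRB total-protein staining (0.1% SRB, 10% TCA fixation, 560 nm).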

[10] = BSK_hDFCGF_SRB: Viability Assessment in the BioMAP Diversity Plus: hDFCGF Assay (AID 2283061); conditions: primary human foreskin fibroblasts;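 further: cells exposed to compound for 24 h before the read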
In short: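 Human foreskin fibroblasts in 96-well plates were treated 24 h. Total protein was measured by 0.1% SRB staining after 10% TCA fixation, read at 560 nm. Data were fitted bidirectionally against DMSO.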

[11] = read-out: TIMP metallopeptidase inhibitor 1 (TIMP1), TIMP1 (gene 7076); experiment: BSK_hDFCGF_TIMP1: BioMAP Diversity Plus: hDFCGF Assay for TIMP metallopeptidase inhibitor 1 (TIMP1) Biomarker Activity (AID 2283062); conditions: primary human foreskin fibroblasts; actives raise or lower the signal
In short: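 Human foreskin fibroblast primary cultures dosed for 24 h; secreted/surface TIMP-1 quantified by ELISA. Bidirectional curve fitting against DMSO baseline; cytotoxicity tracked in parallel cultures by SRB total-protein staining.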

[12] = read-out: Monokine induced gamma interferon (MIG), CXCL9 (gene 4283); experiment: BSK_hDFCGF_MIG: BioMAP Diversity Plus: hDFCGF Assay for Monokine induced gamma interferon (MIG) Biomarker Activity (AID 2283063); conditions: primary human foreskin fibroblasts; actives raise or lower the signal
In short: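 MIG/CXCL9 measured by ELISA 24 h after dosing primary human skin fibroblasts. Activity fitted in both directions against DMSO controls. Cytotoxicity was checked in parallel cultures by SRB staining read at 560 nm.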

[13] = read-out: Matrix Metallopeptidase 1 (MMP1), MMP1 (gene 4312); experiment: BSK_hDFCGF_MMP1: BioMAP Diversity Plus: hDFCGF Assay for Matrix Metallopeptidase 1 (MMP1) Biomarker Activity (AID 2283064); conditions: primary human foreskin fibroblasts; actives raise or lower the signal
In short: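 hDFCGF primary fibroblasts (human foreskin); chemical added; 24 h; MMP1 by ELISA; bidirectional fit vs DMSO.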

[14] = read-out: Vascular cell adhesion molecule 1 (VCAM1), VCAM1 (gene 7412); experiment: BSK_hDFCGF_VCAM1: BioMAP Diversity Plus: hDFCGF Assay for Vascular cell adhesion molecule 1 (VCAM1) Biomarker Activity (AID 2283065); conditions: primary human foreskin fibroblasts; actives raise or lower the signal;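 on AC50: VCAM-1 protein level quantified by ELISA after 24 h chemical exposure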
In short: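 Human foreskin fibroblast primary cells dosed with chemical, VCAM-1 measured by ELISA at 24 h. Bidirectional curve fitting relative to DMSO as negative control/baseline.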

[15] = read-out: Plasminogen activator inhibitor-1 (PAI1), SERPINE1 (gene 5054); experiment: BSK_hDFCGF_PAI1: BioMAP Diversity Plus: hDFCGF Assay for Plasminogen activator inhibitor-1 (PAI1) Biomarker Activity (AID 2283066); conditions: primary human foreskin fibroblasts; actives raise or lower the signal
In short: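 Primary dermal fibroblasts (human foreskin), hDFCGF system; compound 24 h; PAI-1 by ELISA; bidirectional fit vs DMSO control.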

[16] = read-out: Intercellular Adhesion Molecule 1 (ICAM1), ICAM1 (gene 3383); experiment: BSK_KF3CT_ICAM1: BioMAP Diversity Plus: KF3CT Assay for Intercellular Adhesion Molecule 1 (ICAM1) Biomarker Activity (AID 2283067); conditions: primary human keratinocytes with fibroblasts; actives raise or lower the signal
In short: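 Human keratinocyte–foreskin fibroblast co-culture was treated for 24 h. Cell-surface ICAM-1 was quantified by ELISA, fitted bidirectionally relative to DMSO. Cytotoxicity was checked in parallel cultures by SRB total-protein staining.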

[17] = read-out: Interferon-gamma inducible Protein 10 (IP10), CXCL10 (gene 3627); experiment: BSK_KF3CT_IP10: BioMAP Diversity Plus: KF3CT Assay for Interferon-gamma inducible Protein 10 (IP10) Biomarker Activity (AID 2283068); conditions: primary human keratinocytes with fibroblasts; actives raise or lower the signal
In short: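 ELISA read-out of IP-10 after 24 h chemical dosing of human skin primary co-culture (keratinocytes, foreskin fibroblasts). Gain or loss of signal relative to DMSO, bidirectional curve fit.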

[18] = BSK_KF3CT_SRB: Viability Assessment in the BioMAP Diversity Plus: KF3CT Assay (AID 2283069); conditions: primary human keratinocytes with fibroblasts;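 further: total protein by sulforhodamine B staining as a cytotoxicity measure; read 24 h after compound addition; fitted for both signal gain and loss against DMSO baseline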
In short: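 Keratinocytes co-cultured with foreskin fibroblasts (human primary); chemical added, 24 h; fix 10% TCA, stain 0.1% SRB, A560. Bidirectional fit vs DMSO.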

[19] = read-out: Interleukin-1 alpha (IL1a), IL1A (gene 3552); experiment: BSK_KF3CT_IL1a: BioMAP Diversity Plus: KF3CT Assay for Interleukin-1 alpha (IL1a) Biomarker Activity (AID 2283070); conditions: primary human keratinocytes with fibroblasts; actives raise or lower the signal
In short: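 Chemicals were dosed onto co-cultured human keratinocytes and foreskin fibroblasts, IL-1a was quantified by ELISA at 24 h, and activity was fitted in both directions relative to DMSO controls.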

[20] = read-out: TIMP metallopeptidase inhibitor 2 (TIMP2), TIMP2 (gene 7077); experiment: BSK_KF3CT_TIMP2: BioMAP Diversity Plus: KF3CT Assay for TIMP metallopeptidase inhibitor 2 (TIMP2) Biomarker Activity (AID 2283071); conditions: primary human keratinocytes with fibroblasts; actives raise or lower the signal
In short: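 Cells: human keratinocytes co-cultured with foreskin fibroblasts. Treat with chemical, 24 h. Measure TIMP-2 by ELISA; fit curves bidirectionally vs DMSO baseline.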

Measured: AC50

CN(C)C=O
inactive: [1] | [2] | [3] | [4] | [5] | [6] | [7] | [8] | [9] | [10] | [11] | [12] | [13] | [14] | [15] | [16] | [17] | [18] | [19] | [20]

CCCCOCCO
inactive: [1] | [2] | [3] | [4] | [5] | [6] | [7] | [8] | [9] | [10] | [11] | [12] | [13] | [14] | [15] | [16] | [17] | [18] | [19] | [20]

CCCCCCCCCCCCCCCS(=O)(=O)Oc1ccccc1
inactive: [1] | [2] | [3] | [4] | [5] | [6] | [7] | [8] | [9] | [10] | [11] | [12] | [13] | [14] | [15] | [16] | [17] | [18] | [19] | [20]

CC(=O)CC(C)(C)O
inactive: [1] | [2] | [3] | [4] | [5] | [6] | [7] | [8] | [9] | [10] | [11] | [12] | [13] | [14] | [15] | [16] | [17] | [18] | [19] | [20]

CCCCCCC(=O)O
inactive: [1] | [2] | [3] | [4] | [5] | [6] | [7] | [8] | [9] | [10] | [11] | [12] | [13] | [14] | [15] | [16] | [17] | [19] | [20]

CCN(CC)CCNc1ccc(CNC=O)c2sc3ccc(OC)cc3c(=O)c12
inactive: [6]
active: [1] 5.33 µM | [2] 15.5 µM | [3] 11.1 µM | [4] 12 µM | [5] 16.2 µM | [7] 33.7 µM | [8] 6.31 µM | [9] 12.9 µM | [10] 14.6 µM | [11] 13.1 µM | [12] 34.2 µM | [13] 10.7 µM | [14] 32.4 µM | [15] 11 µM | [16] 31.6 µM | [17] 30.8 µM | [18] 26.4 µM | [19] 22.3 µM | [20] 25 µM

CCCCCCCCC(=O)O
inactive: [1] | [2] | [3] | [4] | [5] | [6] | [7] | [8] | [9] | [10] | [11] | [12] | [13] | [14] | [15] | [16] | [17] | [18] | [19] | [20]
